Tgondii IFNg: T. gondii growth inhibition with IFN-gamma, primary screen, cell-based; Toxoplasma gondii growth in IFN-gamma-treated host cells; stronger effect = lower value; activity change, negative = inhibition, % (test concentration not listed); 3.8% of 69,000 active; in the data active = activity change below about -70%, passing the limit was not always enough;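 note: host cells are HeLa cells infected with Toxoplasma gondii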
Active calls of the source: *; ! = repeats disagree. The sample as a whole holds a higher share of hits than the screen did.

SMILES	Tgondii IFNg
N#CCN1CCC2(CC1)OCCN(Cc1cccnc1)c1ccccc12	-20.3
COc1ccc([C@@H]2CC(=O)c3c(O)cc(O[C@@H]4O[C@H](CO[C@@H]5O[C@@H](C)[C@H](O)[C@@H](O)[C@H]5O)[C@@H](O)[C@H](O)[C@H]4O)cc3O2)cc1O	10.3
CC(C)n1nc(-c2ccc3oc(N)nc3c2)c2c(N)ncnc21	-82.9*
Cc1ccc(C(=O)Nc2ccc(-c3nc(Cn4cccn4)c(C)o3)cc2)cc1	-47.5
Cc1cccc(CN2CCCC3(CCN(S(=O)(=O)c4ccc(F)cc4)C3)C2)n1 (configuration not stated)	-9.5
Cc1cccc(-c2nnc(-c3nc(NCCc4ccco4)c4ccccc4n3)o2)c1	-99.5*
Cc1ccc2[nH]cc(-c3nccc(C(F)(F)F)n3)c2c1	-11.7
Cc1onc(-c2ccccc2)c1CNC(=O)NC1CCN(C(=O)OCc2ccccc2)CC1	-82.0*
O=c1c2ccccc2nc(/C=C/c2cn(Cc3ccccc3)c3ccccc23)n1CCCO	-30.5
O=C(NCCc1csc(-c2ccccc2)n1)[C@H]1CCCN1C(=O)c1ccc(Br)cc1	14.6
CC(=O)N1CCC2(CC1)CCN(C(=O)c1ccc(C)nc1)C2	7.7
CCn1c(C)nc2cc(NC(=O)Cc3c(C)noc3C)ccc21	-1.9
C[C@H]1CN([C@@H](C)CO)C(=O)c2ccccc2-c2ccccc2CO[C@@H]1CN(C)C(=O)CCC(F)(F)F	43.8
COc1ccc(C(=O)/C=C2/c3ccccc3CC(C)(C)N2C)cc1	-63.1
COc1cc(-c2cccc(NC(C)=O)c2)cc(OC)c1OC	11.3
CCOc1ccc(S(=O)(=O)Nc2ccc3c(c2)CCC(=O)N3CC(C)C)cc1	-56.2
O=C1N(Cc2ccccc2)C(=O)C2(CCN(Cc3c[nH]c4ccccc34)CC2)N1CCc1ccccc1	-77.1*
Cn1cc(N2C(=O)CC[C@@H]3[C@@H]2CCN3Cc2ccoc2)cn1	-37.3
CC(=O)N1CCC2(CC1)OC(=O)C(C)=C2C(=O)Nc1ccccc1Br	-46.4
O=C(CC(F)(F)F)N1CCc2ncnc(C3CC3)c2CC1	0.7
CCc1ccccc1NC(=O)N1CCC2(CC1)c1cccn1-c1ccc(C)cc1N2CC	205.9
O=C(NC1CCC2(CC1)CC(=O)c1ccccc1O2)c1cc2ccccc2o1 (configuration not stated)	-3.2
COc1cccc(CNc2nc(-c3nnc(-c4cccc(Cl)c4)o3)nc3ccccc23)c1	-85.9*
COc1cccc(N(Cc2nc(-c3ccc(C)cc3)oc2C)S(=O)(=O)c2ccccc2)c1	-51.7
CCc1ccc2nc(C)cc(C(=O)NCc3cccnc3-n3ccnc3)c2c1	-9.2
SMILES	Tgondii IFNg
O=C(CC1CC2(CCN(Cc3ccco3)CC2)Oc2ccccc21)NC1CC1 (configuration not stated)	-12.6
O=C(Cc1ccccc1)NO	-35.7
COCCN1C(=O)CCc2cc(NS(=O)(=O)c3ccc(OC)c(Cl)c3)ccc21	-5.0
O=C(c1ccc(N2CCC(NCc3cnn(Cc4ccccc4)c3)CC2)cc1)N1CCOCC1	0.4
CCCN1CCN(c2ncnc3sc(C(=O)NCCc4c[nH]c5ccc(Cl)cc45)c(C)c23)CC1	-84.5*
COc1ccc(C2c3[nH]c4ccccc4c3CCN2C(=O)c2cccc(OC)c2)cc1 (configuration not stated)	-98.7*
CCN1c2cc(C)ccc2-n2cccc2C12CCN(C(=O)Nc1cc(Cl)c(OC)cc1OC)CC2	-47.2
COCCN(C)c1nc(C2CCN(S(C)(=O)=O)CC2)cc2c1ncn2C(C)C	-5.3
O=C1NC[C@@H]2CN(C(=O)c3cnccn3)C[C@@H]12	57.2
Cc1cc(F)ccc1NC(=O)c1c(O)c2ccccc2n(-c2ccccc2)c1=O	16.4
C=C1C2CC[C@@]3(C)[C@H](c4ccoc4)OC(=O)C[C@]13O[C@H]1CC(=O)C(C)(C)[C@H](C(O)C(=O)OC)[C@@]21C (some centres not stated)	-3.9
CC(C)N1CCOC(CC(=O)N2CC(c3ccncc3)C2)C1 (configuration not stated)	-4.1
Cc1nc(-c2ccc(Cl)cc2)sc1CCNC(=O)COc1ccccc1	43.8
c1ccc(-c2nnc(-c3ccccn3)nc2-c2ccccc2)cc1	-102.6*
CC1(C)C2CC[C@]3(C)C(C(=O)C=C4[C@H]5C[C@@](C)(C(=O)O)CC[C@]5(C)CC[C@]43C)[C@@]2(C)CC[C@@H]1O (some centres not stated)	7.9
O=C1CCc2cc(S(=O)(=O)N3CCc4ccccc43)cc3c2N1CCC3	0.6
CSc1nnc(Nc2ccc(Cl)cc2Cl)s1	-23.4
O=C(NC1CCS(=O)(=O)C1)NC1CCS(=O)(=O)C1 (configuration not stated)	10.1
COCCN1C[C@H]2[C@H](OC)CCN(CCc3ccccc3)[C@H]2C1	3.1
Cc1ccc(C(=O)NCCc2sc(-c3ccc(Cl)cc3)nc2C)cc1C	-12.0
CCOC(=O)C1CCN(C(=O)c2oc3ccc4c(c3c2C)C(O)CC2(CCCCC2)O4)CC1 (configuration not stated)	-80.5*
Cc1ccc(CN2CCN(c3ncc(C)c(N(C)C)n3)CC2=O)cc1	-85.1*
O=C(NCc1ccccc1)c1c(O)c2cccnc2n(-c2ccccc2)c1=O	5.0
Cc1ccc(-c2nc(C)c(CCNC(=O)C(=O)Nc3cccc(Cl)c3C)s2)cc1	11.8
COc1ccc(NC(=S)NCCSc2ccc(Cl)cc2)cc1	-42.0
SMILES	Tgondii IFNg
O=C(Cc1ccccc1Cl)N1CCC2(CC1)Nc1ccccc1-n1cccc12	65.7
COCCN1CCc2nc(-c3cnn(C)c3)nc(NC3CC3)c2C1	78.2
O=C(c1cnccn1)N1CC[C@@H](c2ccc3c(c2)OCO3)[C@H](O)C1	0.5
O=C1CCCc2cnnn2COCCN1	29.5
CCOC(=O)c1cc(NC(=O)c2ccc(F)c(Cl)c2)ccc1Oc1cncc(Cl)c1	-89.6*
Cn1ccnc1-c1cnc(NCc2ccccn2)nc1-c1ccco1	26.2
Cc1ccccc1-c1ncc(CN2CCn3nc(C(=O)NC4CC4)cc3C2)cn1	4.0
O=C(NCCc1csc(-c2ccccc2)n1)[C@H]1CCCN1C(=O)c1ccccc1	-2.0
N#C[C@H]1[C@@H](c2ccccc2)[C@@H](CO)N1S(=O)(=O)c1cccc(F)c1	13.0
COc1cccc(CN(C)Cc2cc3ccc(F)cc3[nH]c2=O)c1	10.3
C=CCNc1ccccc1C(=O)N1C[C@H](OC(C)C)[C@@H](O)C1	2.4
CCN1CCC2(CC1)OC(=O)C(C)=C2C(=O)Nc1ccccc1C(F)(F)F	31.2
Cc1cccc(C)c1NC(=O)c1nnn(Cc2nc(-c3ccc(Cl)cc3)oc2C)c1C	-122.3*
CC(C)c1cc(C(C)C)c(S(=O)(=O)Nc2ccc(O)cc2)c(C(C)C)c1	-74.9*
O=c1oc2ccccc2c2c1C(c1ccc3c(c1)OCO3)Nc1ccc3ccccc3c1-2 (configuration not stated)	57.3
